Read-outs that look alike come from different tables or passages of the source.

Set-up in all cases: species or system human, MV4-11 + K-562 + COLO205 + SK-N-BE2 + OVCAR-8
In assay [1] the test system is CDC42. Conditions: read-out: apparent Kd, n = 1.
Assay [2] relates to T1, DJA1.
T1 construct: gene DNAJA1
The conditions noted are these: read-out: apparent Kd; compound concentrations:100 nM and 1000 nM (sheet 'Samples'); n = 1.

Assay [3] has as its system PRKCQ. The conditions noted are these: read-out: apparent Kd; compound concentrations:100 nM and 1000 nM (sheet 'Samples'); n = 1.
Assay [4] concerns CDK16. Conditions: read-out: apparent Kd, n = 1.
In assay [5] the test system is CDK17. The conditions noted are these: read-out: apparent Kd, n = 1.
Assay [6] deals with CDKL5. The conditions noted are these: read-out: apparent Kd, n = 1.
For assay [7], the system named is CLK1. The conditions noted are these: read-out: apparent Kd, n = 1.
Assay [8] concerns CLK4. The conditions noted are these: read-out: apparent Kd, n = 1.
Assay [9] relates to DYRK1A. Conditions: read-out: apparent Kd, n = 1.
Assay [10] has as its system GSK3A. Conditions: read-out: apparent Kd, compound concentrations: 100 nM and 1000 nM (sheet 'Samples'), n = 1.
Assay [11] has as its system GSK3B. Conditions: read-out: apparent Kd, n = 1.
Assay [12] concerns CDK10. The conditions noted are these: read-out: apparent Kd; compound concentrations:100 nM and 1000 nM (sheet 'Samples'); n = 1.
The subject of assay [13] is CDK1. The conditions noted are these: read-out: apparent Kd; compound concentrations:100 nM and 1000 nM (sheet 'Samples'); n = 1.
Assay [14] deals with CDK2. Conditions: read-out: apparent Kd; compound concentrations:100 nM and 1000 nM (sheet 'Samples'); n = 1.
Assay [15] deals with CDK4. Conditions: read-out: apparent Kd; compound concentrations:100 nM and 1000 nM (sheet 'Samples'); n = 1.
Assay [16] concerns CDK5. Conditions: read-out: apparent Kd; compound concentrations:100 nM and 1000 nM (sheet 'Samples'); n = 1.
In assay [17] the test system is CDK6. The conditions noted are these: read-out: apparent Kd; compound concentrations:100 nM and 1000 nM (sheet 'Samples'); n = 1.
Assay [18] relates to CDK7. The conditions noted are these: read-out: apparent Kd; compound concentrations:100 nM and 1000 nM (sheet 'Samples'); n = 1.
In assay [19] the test system is CDK9. The conditions noted are these: read-out: apparent Kd, n = 1.
Assay [20] relates to ICK. Conditions: read-out: apparent Kd; compound concentrations:100 nM and 1000 nM (sheet 'Samples'); n = 1.
In assay [21] the test system is SLK. Conditions: read-out: apparent Kd; compound concentrations:100 nM and 1000 nM (sheet 'Samples'); n = 1.
Assay [22] relates to CSNK1A1. Conditions: read-out: apparent Kd; compound concentrations:100 nM and 1000 nM (sheet 'Samples'); n = 1.
Assay [23] has as its system CSNK1D. Conditions: read-out: apparent Kd; compound concentrations:100 nM and 1000 nM (sheet 'Samples'); n = 1.
Assay [24] relates to CSNK1E. The conditions noted are these: read-out: apparent Kd; compound concentrations:100 nM and 1000 nM (sheet 'Samples'); n = 1.
For assay [25], the system named is ERBB3. The conditions noted are these: read-out: apparent Kd, n = 1.
Assay [26] relates to MAPK14. Conditions: read-out: apparent Kd; compound concentrations:100 nM and 1000 nM (sheet 'Samples'); n = 1.
Assay [27] concerns MAPKAPK2. The conditions noted are these: read-out: apparent Kd; compound concentrations:100 nM and 1000 nM (sheet 'Samples'); n = 1.
The test system of assay [28] is RAB14. Conditions: read-out: apparent Kd; compound concentrations:100 nM and 1000 nM (sheet 'Samples'); n = 1.
In assay [29] the test system is CSNK2A1;CSNK2A3. The conditions noted are these: read-out: apparent Kd, n = 1.
Assay [30] has as its system CSNK2A2. The conditions noted are these: read-out: apparent Kd, n = 1.
Assay [31] concerns NQO2. The conditions noted are these: read-out: apparent Kd; compound concentrations:100 nM and 1000 nM (sheet 'Samples'); n = 1.
The test system of assay [32] is PRKD2. Conditions: read-out: apparent Kd; compound concentrations:100 nM and 1000 nM (sheet 'Samples'); n = 1.
In assay [33] the test system is PRKD3. Conditions: read-out: apparent Kd; compound concentrations:100 nM and 1000 nM (sheet 'Samples'); n = 1.
Assay [34] has as its system SMG1. Conditions: read-out: apparent Kd; compound concentrations: 100 nM and 1000 nM (sheet 'Samples'), CATDS: 7.6423635677126206E-2; n = 1.
Assay [35] deals with EGFR. The conditions noted are these: read-out: apparent Kd; compound concentrations: 100 nM and 1000 nM (sheet 'Samples'), CATDS: 0.71685181489177596; n = 1.
Assay [36] concerns NNT. The conditions noted are these: read-out: apparent Kd, n = 1.
Assay [37] relates to RAB5C. Conditions: read-out: apparent Kd; compound concentrations: 100 nM and 1000 nM (sheet 'Samples'), CATDS: 0.157008240219803; n = 1.
In assay [38] the test system is RIPK2. The conditions noted are these: read-out: apparent Kd; compound concentrations: 100 nM and 1000 nM (sheet 'Samples'), CATDS: 0.27482887705752401; n = 1.
The test system of assay [39] is PSMC4. Conditions: read-out: apparent Kd; compound concentrations:100 nM and 1000 nM (sheet 'Samples'); n = 1.
Assay [40] concerns CDC7. The conditions noted are these: read-out: apparent Kd, n = 1.
In assay [41] the test system is PIK3CD. The conditions noted are these: read-out: apparent Kd; compound concentrations:100 nM and 1000 nM (sheet 'Samples'); n = 1.
Assay [42] has as its system TGFBR1. Conditions: read-out: apparent Kd; compound concentrations:100 nM and 1000 nM (sheet 'Samples'); n = 1.
[43] abbreviates: compound concentrations:100 nM and 1000 nM (sheet 'Samples').

For `CNc1nc(-c2ccc3c(N)n[nH]c3c2)cc(N2C[C@@H](C(=O)Nc3ccccc3)CC[C@H]2C)n1` [GSK2298859A], the potency estimated from few doses in assay [1] (setting [43]) was 2140 nM; in assay [2] it was 880 nM; in assay [3], 1800 nM.
On to `CCN1CCC(CC(=O)Nc2n[nH]c3nnc(-c4cccc(F)c4F)cc23)CC1.O=C(O)[C@H](O)[C@@H](O)C(=O)O` [SB-698596-AC], for which the potency estimated from few doses in assay [4] (setting [43]) was 53.3 nM; in [5] (setting [43]) it was 995 nM; in assay [6] (setting [43]), 46.9 nM; in assay [7] (setting [43]), 693 nM; in [8] (setting [43]), 1420 nM; in [9] (setting [43]), 1520 nM. The potency estimated from few doses is 0.905 nM in [10] (CATDS: 0.61035791771228698) and 2.33 nM in assay [11] (setting [43]).
For `COc1ccc(F)cc1C(=O)c1cnc(NC2CCN(S(C)(=O)=O)CC2)nc1N` [RO4517872-000], the potency estimated from few doses in assay [12] was 915 nM; in assay [4] (setting [43]), 74.1 nM; in assay [5] (setting [43]) it was 75.1 nM; in assay [13], 402 nM; in assay [14] it was 62.7 nM; in assay [15], 1200 nM. The potency estimated from few doses is 221 nM in assay [16]; 1680 nM in [17]; 1460 nM in assay [18]; 246 nM in assay [19] (setting [43]); 347 nM in assay [20]; 1280 nM in assay [21].
For the compound `NC(=O)c1ccc(Oc2nccc(-c3c(-c4ccc(F)cc4)ncn3C3CCNCC3)n2)cc1` [SB-242718], the potency estimated from few doses in assay [1] (setting [43]) is 922 nM; in assay [22], 2320 nM; in [23] it was 246 nM; in assay [24], 642 nM; in assay [25] (setting [43]) it was 1430 nM; in assay [26] it was 476 nM. The potency estimated from few doses in [27] is 18.3 nM; in assay [28], 1380 nM.
Turning to `Cc1cccc(-c2nc(Nc3cccc(C(N)=O)c3)c3ccccc3n2)n1` [GW876019X], the potency estimated from few doses is 2080 nM in assay [1] (setting [43]); 1510 nM in assay [29] (setting [43]); 2230 nM in assay [30] (setting [43]); 1160 nM in [31]; 739 nM in assay [32]; 1510 nM in assay [33].
In the case of `CCN1CCC(C(=O)Nc2n[nH]c3nnc(-c4cccc(F)c4F)cc23)CC1.Cl` [SB-686709-A], the potency estimated from few doses in [4] (compound concentrations: 100 nM and 1000 nM (sheet 'Samples'), CATDS: 0.11637141533409) was 199 nM; in assay [5] (compound concentrations: 100 nM and 1000 nM (sheet 'Samples'), CATDS: 0.129072520880324) it was 132 nM; in assay [19] (compound concentrations: 100 nM and 1000 nM (sheet 'Samples'), CATDS: 8.2181630461084801E-2), 1050 nM; in [6] (compound concentrations: 100 nM and 1000 nM (sheet 'Samples'), CATDS: 0.15820279930109701) it was 60.5 nM; in assay [9] (compound concentrations: 100 nM and 1000 nM (sheet 'Samples'), CATDS: 8.3758685626984103E-2), 937 nM; in [10] (CATDS: 0.64867635498298803), 0.589 nM. For the same compound, the potency estimated from few doses was 1.75 nM in assay [11] (compound concentrations: 100 nM and 1000 nM (sheet 'Samples'), CATDS: 0.38395769159981902); 1680 nM in [34].
Consider `CN(C)c1cc2c(Nc3ccc4nc(Cc5ccccc5)[nH]c4c3)ncnc2cn1` [GW301888X], for which the potency estimated from few doses in assay [1] (compound concentrations: 100 nM and 1000 nM (sheet 'Samples'), CATDS: 0.115085372614253) is 1800 nM; in assay [35], 19.1 nM; in assay [25] (compound concentrations: 100 nM and 1000 nM (sheet 'Samples'), CATDS: 0.132982955491593) it was 1030 nM; in assay [36] (compound concentrations: 100 nM and 1000 nM (sheet 'Samples'), CATDS: 0.11921325436386) it was 1550 nM; in assay [37] it was 599 nM; in assay [38] it was 133 nM.
In the case of `COc1cccc(F)c1C(=O)c1cnc(NC2CCN(S(C)(=O)=O)CC2)nc1N` [RO4602005-000], the potency estimated from few doses in assay [4] (setting [43]) is 9.38 nM; in assay [5] (setting [43]) it was 73.2 nM; in assay [13], 228 nM; in [14], 37.7 nM; in assay [15], 1450 nM; in assay [16] it was 234 nM. The potency estimated from few doses in [17] was 1750 nM; in [18] it was 812 nM; in [19] (setting [43]), 206 nM; in assay [20], 146 nM; in assay [36] (setting [43]) it was 1690 nM; in assay [39], 1400 nM. Moreover, in [21], the potency estimated from few doses is 845 nM.
Regarding `c1ccc(-c2cc(-c3c[nH]nc3-c3ccccn3)ccn2)cc1` [GW576604X], the potency estimated from few doses is 1870 nM in assay [40] (setting [43]), 128 nM in [41] and 629 nM in assay [42].
For the compound `O=C1N=C(N[C@@H]2C[C@H]2c2ccccc2)S/C1=C\c1ccc2ncccc2c1` [RO4915610-000], the potency estimated from few doses is 1800 nM in assay [40] (compound concentrations: 100 nM and 1000 nM (sheet 'Samples'), CATDS: 9.1392533314382199E-2); 1130 nM in assay [6] (compound concentrations: 100 nM and 1000 nM (sheet 'Samples'), CATDS: 0.100532719571443); 542 nM in assay [7] (compound concentrations: 100 nM and 1000 nM (sheet 'Samples'), CATDS: 0.12211476464111); 671 nM in [8] (compound concentrations: 100 nM and 1000 nM (sheet 'Samples'), CATDS: 0.114770368167016); 61.5 nM in assay [29] (compound concentrations: 100 nM and 1000 nM (sheet 'Samples'), CATDS: 0.31191577539645199); 51.1 nM in assay [30] (compound concentrations: 100 nM and 1000 nM (sheet 'Samples'), CATDS: 0.34928398987599801). Besides, the potency estimated from few doses in assay [9] (compound concentrations: 100 nM and 1000 nM (sheet 'Samples'), CATDS: 0.194548178255603) was 154 nM.

(Values after article PMC11062922 (Nature Chemical Biology, 2023).)
